Laboratory results taken from the supplement of paper PMC11732987, “Enantioselective OTUD7B fragment discovery through chemoproteomics screening and high-throughput optimisation” (Communications Chemistry, 2025).

Experiments:
Assay in all cases: log2 ratio of Biotin-Ahx-Ub-VS probe labelling (fragment/DMSO); higher = less target engagement (more negative = stronger competition), active = hit call of the paper (q ≤ 0.05, log2 ratio ≤ -1)
Details in all cases: compound concentration: 200 uM; treatment time: 3 h
USP42 = biological target: T1, USP42 (UniProt Q9H9J4)
T1 sequence (whole entry): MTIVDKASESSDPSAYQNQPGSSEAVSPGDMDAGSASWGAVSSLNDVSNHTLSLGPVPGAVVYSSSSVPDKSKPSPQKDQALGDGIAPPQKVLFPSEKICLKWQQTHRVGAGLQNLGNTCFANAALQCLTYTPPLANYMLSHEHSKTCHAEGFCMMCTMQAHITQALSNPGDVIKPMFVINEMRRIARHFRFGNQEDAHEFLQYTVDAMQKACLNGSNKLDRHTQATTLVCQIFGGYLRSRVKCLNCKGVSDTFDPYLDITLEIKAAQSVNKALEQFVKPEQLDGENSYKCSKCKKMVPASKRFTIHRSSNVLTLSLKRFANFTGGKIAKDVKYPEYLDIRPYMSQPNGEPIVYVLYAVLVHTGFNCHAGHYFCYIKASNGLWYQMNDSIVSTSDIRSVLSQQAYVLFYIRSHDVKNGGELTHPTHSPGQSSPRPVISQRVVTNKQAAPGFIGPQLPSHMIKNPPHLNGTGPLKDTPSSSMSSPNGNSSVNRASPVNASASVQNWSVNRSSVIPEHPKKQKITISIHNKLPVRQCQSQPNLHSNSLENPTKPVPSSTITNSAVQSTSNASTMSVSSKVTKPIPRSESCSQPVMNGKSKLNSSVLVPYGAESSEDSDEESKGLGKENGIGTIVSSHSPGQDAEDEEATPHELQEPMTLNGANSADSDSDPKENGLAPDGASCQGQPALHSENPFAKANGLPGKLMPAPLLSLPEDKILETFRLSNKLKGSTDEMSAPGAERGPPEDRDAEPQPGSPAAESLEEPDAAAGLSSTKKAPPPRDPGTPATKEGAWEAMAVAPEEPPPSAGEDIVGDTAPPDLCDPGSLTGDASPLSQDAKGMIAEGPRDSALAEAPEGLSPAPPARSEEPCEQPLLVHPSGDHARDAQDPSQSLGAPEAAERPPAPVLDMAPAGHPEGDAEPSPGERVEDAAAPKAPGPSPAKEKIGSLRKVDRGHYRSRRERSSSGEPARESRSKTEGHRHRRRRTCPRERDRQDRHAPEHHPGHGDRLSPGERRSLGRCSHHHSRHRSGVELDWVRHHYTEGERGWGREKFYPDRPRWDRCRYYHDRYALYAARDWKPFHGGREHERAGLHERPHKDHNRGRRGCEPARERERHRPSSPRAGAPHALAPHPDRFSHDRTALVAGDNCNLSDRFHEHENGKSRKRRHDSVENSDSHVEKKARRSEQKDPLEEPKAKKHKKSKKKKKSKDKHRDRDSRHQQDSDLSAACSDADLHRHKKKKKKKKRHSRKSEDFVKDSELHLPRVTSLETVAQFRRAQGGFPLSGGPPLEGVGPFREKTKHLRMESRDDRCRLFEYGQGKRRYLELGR
Outline: (§1)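 Labelled DUBs from HEK293T lysate were NeutrAvidin-enriched, digested with LysC and trypsin, and run by diaPASEF LC-MS/MS. Before that, each 495 µg sample in Tris/CHAPS/IGEPAL buffer with protease inhibitors was treated in triplicate with fragment at 200 µM or vehicle for 3 h, then with Biotin-Ahx-Ub-VS at 0.5 µM final for 1 h. Values are average log2 ratios of fragment over vehicle by unpaired t-test, based on global-median-normalised Spectronaut label-free quantities from proteins with ≥2 unique peptides.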

USP46 = USP46 (UniProt P62068)
Outline: as §1

USP47 = biological target: T2, USP47 (UniProt Q96K76)
T2 sequence (whole entry): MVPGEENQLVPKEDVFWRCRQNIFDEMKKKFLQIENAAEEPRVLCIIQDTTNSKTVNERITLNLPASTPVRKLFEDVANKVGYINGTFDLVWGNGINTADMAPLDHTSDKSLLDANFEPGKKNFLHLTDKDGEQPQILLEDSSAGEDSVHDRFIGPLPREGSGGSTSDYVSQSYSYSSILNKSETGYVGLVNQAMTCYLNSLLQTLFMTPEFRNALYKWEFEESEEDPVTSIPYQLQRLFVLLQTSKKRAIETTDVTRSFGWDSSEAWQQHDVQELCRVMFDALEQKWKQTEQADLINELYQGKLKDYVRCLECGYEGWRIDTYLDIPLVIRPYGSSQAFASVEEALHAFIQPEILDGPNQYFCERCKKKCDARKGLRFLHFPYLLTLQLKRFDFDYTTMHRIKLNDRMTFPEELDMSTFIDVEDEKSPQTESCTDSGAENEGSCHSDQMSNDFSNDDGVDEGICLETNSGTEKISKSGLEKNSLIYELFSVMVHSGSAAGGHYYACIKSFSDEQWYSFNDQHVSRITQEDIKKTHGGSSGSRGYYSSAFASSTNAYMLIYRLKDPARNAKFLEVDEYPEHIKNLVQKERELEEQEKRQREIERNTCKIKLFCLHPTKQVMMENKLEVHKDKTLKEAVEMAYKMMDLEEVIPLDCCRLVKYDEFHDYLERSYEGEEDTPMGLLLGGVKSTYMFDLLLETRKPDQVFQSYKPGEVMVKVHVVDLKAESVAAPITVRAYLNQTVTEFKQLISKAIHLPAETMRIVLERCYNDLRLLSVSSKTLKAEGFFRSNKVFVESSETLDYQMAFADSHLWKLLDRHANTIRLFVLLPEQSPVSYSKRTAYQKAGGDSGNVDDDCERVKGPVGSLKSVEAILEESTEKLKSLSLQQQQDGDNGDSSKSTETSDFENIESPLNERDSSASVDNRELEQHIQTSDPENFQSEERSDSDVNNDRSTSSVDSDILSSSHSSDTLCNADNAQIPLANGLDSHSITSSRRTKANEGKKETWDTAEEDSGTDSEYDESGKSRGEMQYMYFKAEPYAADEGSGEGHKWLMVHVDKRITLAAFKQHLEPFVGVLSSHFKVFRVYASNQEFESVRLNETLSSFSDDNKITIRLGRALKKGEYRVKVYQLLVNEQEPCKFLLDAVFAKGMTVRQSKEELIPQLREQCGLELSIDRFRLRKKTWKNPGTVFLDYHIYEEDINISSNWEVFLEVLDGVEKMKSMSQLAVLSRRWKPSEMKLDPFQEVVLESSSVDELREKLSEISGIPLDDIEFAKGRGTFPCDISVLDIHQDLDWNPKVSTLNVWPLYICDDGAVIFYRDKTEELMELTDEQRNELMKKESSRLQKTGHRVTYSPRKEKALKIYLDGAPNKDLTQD
Outline: as §1

USP48 = biological target: T3, USP48 (UniProt Q86UV5)
T3 sequence (whole entry): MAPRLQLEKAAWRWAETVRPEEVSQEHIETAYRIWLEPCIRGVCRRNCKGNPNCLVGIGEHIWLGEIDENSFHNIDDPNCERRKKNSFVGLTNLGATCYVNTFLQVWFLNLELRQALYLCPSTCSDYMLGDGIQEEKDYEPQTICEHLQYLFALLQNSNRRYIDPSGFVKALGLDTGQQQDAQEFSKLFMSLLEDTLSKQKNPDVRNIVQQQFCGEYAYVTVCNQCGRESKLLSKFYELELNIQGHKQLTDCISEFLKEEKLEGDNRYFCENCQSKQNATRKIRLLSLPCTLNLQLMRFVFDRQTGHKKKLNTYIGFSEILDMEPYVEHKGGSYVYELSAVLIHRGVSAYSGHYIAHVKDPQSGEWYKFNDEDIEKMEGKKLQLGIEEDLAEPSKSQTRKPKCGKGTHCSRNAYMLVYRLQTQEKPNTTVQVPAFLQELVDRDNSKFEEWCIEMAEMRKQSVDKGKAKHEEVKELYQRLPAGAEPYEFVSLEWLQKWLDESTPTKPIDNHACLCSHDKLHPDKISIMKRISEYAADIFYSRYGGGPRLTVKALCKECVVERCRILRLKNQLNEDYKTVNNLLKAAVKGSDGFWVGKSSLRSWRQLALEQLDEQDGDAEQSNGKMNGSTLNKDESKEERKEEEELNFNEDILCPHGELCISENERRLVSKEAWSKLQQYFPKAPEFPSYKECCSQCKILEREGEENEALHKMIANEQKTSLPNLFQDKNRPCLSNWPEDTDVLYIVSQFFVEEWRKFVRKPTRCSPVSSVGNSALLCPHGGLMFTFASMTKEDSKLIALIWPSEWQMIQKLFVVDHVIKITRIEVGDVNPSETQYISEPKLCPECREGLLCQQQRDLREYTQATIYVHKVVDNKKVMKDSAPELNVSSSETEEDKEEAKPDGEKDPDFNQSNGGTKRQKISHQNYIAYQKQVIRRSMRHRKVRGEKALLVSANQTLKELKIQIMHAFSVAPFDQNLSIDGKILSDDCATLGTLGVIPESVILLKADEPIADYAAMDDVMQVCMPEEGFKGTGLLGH
Outline: as §1

USP5 = biological target: T4, USP5 (UniProt P45974)
T4 sequence (whole entry): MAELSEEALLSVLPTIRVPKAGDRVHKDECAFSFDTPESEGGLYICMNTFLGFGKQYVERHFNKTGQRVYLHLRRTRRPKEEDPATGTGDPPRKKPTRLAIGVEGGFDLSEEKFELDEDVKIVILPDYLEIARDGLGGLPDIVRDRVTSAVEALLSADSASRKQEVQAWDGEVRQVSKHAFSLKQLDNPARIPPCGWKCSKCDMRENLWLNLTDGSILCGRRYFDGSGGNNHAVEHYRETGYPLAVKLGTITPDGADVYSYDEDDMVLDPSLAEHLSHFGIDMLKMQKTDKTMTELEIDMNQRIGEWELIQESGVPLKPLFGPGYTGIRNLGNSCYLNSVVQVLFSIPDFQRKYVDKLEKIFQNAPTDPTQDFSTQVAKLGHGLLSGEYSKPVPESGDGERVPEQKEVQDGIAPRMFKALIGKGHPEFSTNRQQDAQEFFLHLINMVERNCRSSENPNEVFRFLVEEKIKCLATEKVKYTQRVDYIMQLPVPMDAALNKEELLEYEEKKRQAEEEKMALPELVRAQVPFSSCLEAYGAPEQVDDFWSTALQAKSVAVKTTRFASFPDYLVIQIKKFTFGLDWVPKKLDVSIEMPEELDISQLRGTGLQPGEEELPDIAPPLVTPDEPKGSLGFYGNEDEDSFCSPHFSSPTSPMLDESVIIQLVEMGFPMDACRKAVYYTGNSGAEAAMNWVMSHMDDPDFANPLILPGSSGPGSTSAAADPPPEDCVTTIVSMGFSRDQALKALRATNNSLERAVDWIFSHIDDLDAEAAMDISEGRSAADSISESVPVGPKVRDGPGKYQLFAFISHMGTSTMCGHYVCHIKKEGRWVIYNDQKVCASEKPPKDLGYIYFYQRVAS
Outline: as §1

USP54 = USP54 (UniProt Q70EL1)
Outline: as §1

USP7 = USP7 (UniProt Q93009)
Outline: as §1

USP8 = biological target: T5, USP8 (UniProt P40818)
T5 sequence (whole entry): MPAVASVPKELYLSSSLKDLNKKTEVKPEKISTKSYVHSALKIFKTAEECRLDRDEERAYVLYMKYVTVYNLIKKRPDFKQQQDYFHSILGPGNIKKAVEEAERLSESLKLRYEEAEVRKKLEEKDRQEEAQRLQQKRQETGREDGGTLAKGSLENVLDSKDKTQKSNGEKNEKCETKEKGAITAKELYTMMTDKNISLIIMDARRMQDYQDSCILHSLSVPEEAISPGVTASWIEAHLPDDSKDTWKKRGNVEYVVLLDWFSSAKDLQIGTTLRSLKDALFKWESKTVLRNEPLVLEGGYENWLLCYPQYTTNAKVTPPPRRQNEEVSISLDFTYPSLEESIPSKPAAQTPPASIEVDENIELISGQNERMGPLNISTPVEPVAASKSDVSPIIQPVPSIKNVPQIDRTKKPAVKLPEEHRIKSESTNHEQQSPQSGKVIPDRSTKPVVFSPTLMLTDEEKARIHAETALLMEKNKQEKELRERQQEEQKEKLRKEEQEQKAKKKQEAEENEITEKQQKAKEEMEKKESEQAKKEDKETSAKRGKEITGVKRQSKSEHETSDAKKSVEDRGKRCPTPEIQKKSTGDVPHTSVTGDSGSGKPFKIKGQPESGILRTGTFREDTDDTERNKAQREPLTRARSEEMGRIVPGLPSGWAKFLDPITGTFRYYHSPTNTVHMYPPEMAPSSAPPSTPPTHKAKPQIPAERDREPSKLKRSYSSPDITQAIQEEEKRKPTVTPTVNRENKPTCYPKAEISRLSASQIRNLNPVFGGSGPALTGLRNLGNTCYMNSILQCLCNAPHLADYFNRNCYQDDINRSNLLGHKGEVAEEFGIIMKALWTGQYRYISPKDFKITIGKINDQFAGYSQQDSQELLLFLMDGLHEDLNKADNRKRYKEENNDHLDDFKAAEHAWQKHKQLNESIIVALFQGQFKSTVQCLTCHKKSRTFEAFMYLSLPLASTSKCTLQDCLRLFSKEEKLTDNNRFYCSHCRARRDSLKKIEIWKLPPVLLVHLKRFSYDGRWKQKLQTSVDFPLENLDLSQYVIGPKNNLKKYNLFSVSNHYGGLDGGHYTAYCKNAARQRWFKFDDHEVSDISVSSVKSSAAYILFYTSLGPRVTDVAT
Outline: as §1

USP9X = USP9X (UniProt Q93008)
Outline: as §1

UniProt O00487 = biological target: UniProt O00487
Outline: as §1

Measured: log2 ratio of Biotin-Ahx-Ub-VS probe labelling

Chain of USP7 (Q93009 whole entry, looked up): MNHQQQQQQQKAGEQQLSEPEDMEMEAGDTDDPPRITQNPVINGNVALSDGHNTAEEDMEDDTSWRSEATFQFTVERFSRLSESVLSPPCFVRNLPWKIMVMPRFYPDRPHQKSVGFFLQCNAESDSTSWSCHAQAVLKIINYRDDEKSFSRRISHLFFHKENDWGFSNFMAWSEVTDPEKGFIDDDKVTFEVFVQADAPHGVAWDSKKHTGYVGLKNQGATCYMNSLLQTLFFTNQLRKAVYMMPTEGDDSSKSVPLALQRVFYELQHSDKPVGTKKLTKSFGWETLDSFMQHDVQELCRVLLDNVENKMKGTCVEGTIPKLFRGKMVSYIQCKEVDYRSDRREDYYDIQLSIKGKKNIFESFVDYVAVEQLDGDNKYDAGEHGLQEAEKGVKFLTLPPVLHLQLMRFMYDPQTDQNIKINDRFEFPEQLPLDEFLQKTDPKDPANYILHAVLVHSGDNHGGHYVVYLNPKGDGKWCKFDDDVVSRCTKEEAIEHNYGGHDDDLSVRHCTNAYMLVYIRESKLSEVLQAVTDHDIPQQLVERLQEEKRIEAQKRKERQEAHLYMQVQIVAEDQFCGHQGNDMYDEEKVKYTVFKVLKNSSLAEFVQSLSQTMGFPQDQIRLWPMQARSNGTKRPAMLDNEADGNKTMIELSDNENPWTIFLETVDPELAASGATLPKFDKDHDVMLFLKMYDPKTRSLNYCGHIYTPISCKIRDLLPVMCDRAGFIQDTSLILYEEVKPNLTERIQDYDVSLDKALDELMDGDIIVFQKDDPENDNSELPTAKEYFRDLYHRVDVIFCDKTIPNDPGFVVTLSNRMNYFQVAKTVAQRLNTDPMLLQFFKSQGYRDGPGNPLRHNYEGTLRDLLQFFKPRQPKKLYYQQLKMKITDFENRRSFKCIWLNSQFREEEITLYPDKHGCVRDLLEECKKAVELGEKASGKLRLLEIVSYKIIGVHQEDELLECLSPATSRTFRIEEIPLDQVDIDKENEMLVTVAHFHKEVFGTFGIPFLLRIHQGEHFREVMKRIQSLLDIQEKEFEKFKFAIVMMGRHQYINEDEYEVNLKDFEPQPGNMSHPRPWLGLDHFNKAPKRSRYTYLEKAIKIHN
Chain of UniProt O00487 (O00487 whole entry): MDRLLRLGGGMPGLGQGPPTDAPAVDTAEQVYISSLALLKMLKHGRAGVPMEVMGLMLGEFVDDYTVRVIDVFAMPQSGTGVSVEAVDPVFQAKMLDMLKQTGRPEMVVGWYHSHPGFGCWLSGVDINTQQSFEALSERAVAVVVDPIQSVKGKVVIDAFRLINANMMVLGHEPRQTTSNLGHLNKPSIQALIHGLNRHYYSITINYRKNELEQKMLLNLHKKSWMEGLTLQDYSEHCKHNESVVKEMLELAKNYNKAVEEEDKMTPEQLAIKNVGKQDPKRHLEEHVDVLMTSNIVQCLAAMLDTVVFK
Chain of USP54 (Q70EL1 whole entry): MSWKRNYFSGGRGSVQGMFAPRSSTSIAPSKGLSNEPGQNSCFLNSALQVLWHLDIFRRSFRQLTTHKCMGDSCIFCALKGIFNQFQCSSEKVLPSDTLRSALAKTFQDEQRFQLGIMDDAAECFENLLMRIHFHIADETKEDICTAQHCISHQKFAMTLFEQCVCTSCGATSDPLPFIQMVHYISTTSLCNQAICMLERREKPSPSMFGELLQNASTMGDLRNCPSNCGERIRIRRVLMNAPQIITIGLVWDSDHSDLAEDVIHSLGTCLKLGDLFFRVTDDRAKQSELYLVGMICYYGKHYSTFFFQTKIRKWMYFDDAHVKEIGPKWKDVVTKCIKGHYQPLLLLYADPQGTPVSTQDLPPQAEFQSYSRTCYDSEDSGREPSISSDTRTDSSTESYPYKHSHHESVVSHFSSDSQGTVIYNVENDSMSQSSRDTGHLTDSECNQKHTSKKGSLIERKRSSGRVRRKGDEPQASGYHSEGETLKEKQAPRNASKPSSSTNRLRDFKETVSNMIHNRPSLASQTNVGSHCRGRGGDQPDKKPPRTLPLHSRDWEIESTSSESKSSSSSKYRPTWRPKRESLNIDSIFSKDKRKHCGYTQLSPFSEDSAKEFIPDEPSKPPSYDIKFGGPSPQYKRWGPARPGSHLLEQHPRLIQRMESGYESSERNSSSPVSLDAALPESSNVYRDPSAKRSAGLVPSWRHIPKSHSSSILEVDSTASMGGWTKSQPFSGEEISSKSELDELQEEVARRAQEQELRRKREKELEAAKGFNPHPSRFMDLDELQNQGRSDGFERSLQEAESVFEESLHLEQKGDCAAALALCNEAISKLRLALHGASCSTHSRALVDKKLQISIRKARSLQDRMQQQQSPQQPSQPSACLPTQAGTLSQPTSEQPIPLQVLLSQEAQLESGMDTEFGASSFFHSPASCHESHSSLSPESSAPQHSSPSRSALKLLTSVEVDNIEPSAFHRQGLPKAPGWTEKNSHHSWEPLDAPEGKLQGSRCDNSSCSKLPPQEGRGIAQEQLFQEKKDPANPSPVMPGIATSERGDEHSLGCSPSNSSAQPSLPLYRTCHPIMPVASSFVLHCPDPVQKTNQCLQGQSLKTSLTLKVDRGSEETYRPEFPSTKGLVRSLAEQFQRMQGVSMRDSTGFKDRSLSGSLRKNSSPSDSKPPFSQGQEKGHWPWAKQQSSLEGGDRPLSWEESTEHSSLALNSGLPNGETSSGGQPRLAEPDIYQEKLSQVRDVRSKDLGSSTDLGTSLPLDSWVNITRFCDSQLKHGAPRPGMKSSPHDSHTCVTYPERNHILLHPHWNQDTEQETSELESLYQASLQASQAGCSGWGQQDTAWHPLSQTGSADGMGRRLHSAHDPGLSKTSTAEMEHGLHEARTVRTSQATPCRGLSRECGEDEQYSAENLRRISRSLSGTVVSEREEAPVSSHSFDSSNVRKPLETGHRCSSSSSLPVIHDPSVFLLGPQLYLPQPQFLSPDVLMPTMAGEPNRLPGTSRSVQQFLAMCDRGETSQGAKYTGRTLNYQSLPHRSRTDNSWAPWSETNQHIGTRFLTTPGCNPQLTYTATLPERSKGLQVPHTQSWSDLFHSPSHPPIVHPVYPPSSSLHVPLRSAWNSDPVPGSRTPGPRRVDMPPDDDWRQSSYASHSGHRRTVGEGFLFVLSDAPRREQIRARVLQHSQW
Chain of USP46 (P62068 whole entry): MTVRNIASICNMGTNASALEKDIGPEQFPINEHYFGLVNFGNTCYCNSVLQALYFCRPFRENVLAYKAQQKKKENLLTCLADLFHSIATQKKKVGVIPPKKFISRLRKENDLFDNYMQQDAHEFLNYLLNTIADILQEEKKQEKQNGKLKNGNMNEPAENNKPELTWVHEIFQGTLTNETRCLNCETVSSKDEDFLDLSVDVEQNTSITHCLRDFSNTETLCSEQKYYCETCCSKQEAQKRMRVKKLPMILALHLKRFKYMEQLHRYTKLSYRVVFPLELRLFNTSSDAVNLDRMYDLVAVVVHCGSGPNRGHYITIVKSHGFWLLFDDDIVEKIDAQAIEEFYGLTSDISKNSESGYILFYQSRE

Cc1ccccc1C1(CNC(=O)CCl)CCOCC1
inactive: USP42 -0.0942 | USP46 0.0453 | USP47 -0.619 | USP48 -0.295 | USP5 0.17 | USP54 0.35 | USP7 -0.102 | USP8 -0.0708 | USP9X -0.0641 | UniProt O00487 -0.115
